The values below come from PubChem BioAssay.

Several values for one entry are separate records, joined by “and”; a condition that tells them apart may be missing. Identical values can stand only once. Records with an inconclusive call do not appear. Activity calls are given as the source filed them.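 Rule for the calls, unless noted: active = thallium flux through the channel raised or lowered by more than 3 SD from vehicle-only wells, actives on both sides; inactive = the rest.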

Assay [1] relates to Aerobactin synthetase IucA (Klebsiella pneumoniae). Description: IucA aerobactin synthetase inhibitors, biochemical, Tocris library, absorbance (AID 1345561; call rule not given here;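 note: 100% = enzyme without compound and 0% = no enzyme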). The conditions noted are these: purified IucA enzyme assay, absorbance (OD) read-out; stronger effect = lower value;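 tested at 8 µM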.
The nature of assay [2]: growth inhibition of DIPG glioma cells, dose response, cell-based, SU-DIPG-XVII, MIPE5.0, CellTiter-Glo, qHTS (AID 1347060; cut-off not given, nearly all actives have AC50 up to about 26 µM;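 for AC50: cells exposed to compound for 48 hours before viability readout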). The conditions noted are these: SU-DIPG-XVII viability, CellTiter-Glo ATP luminescence.
The nature of assay [3]: growth inhibition of DIPG glioma cells, dose response, cell-based, SU-DIPG-XIII, MIPE4.0, CellTiter-Glo, qHTS (AID 1347061; cut-off not given, nearly all actives have AC50 up to about 37 µM;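 note: cells exposed to compound for 48 hours before readout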). The conditions noted are these: SU-DIPG-XIII viability, CellTiter-Glo ATP luminescence. For orientation: In ATP-based viability assays light output follows the ATP content of the culture.
Assay [4] in a line: growth inhibition of DIPG glioma cells, dose response, cell-based, SU-DIPG-IV, MIPE4.0, CellTiter-Glo, qHTS (AID 1347063; cut-off not given, nearly all actives have AC50 up to about 30 µM;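 note: compound exposure lasted 48 hours before the viability readout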). Conditions: SU-DIPG-IV viability, CellTiter-Glo ATP luminescence.
The nature of assay [5]: SU-DIPG-VI glioma cell viability, MIPE4.0 library, CellTiter-Glo luminescence, qHTS (AID 1347066; cut-off not given, nearly all actives have AC50 up to about 30 µM;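 note: cells exposed to compound for 48 hours before readout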). Conditions: CellTiter-Glo ATP luminescence.
Assay [6] is described as follows: JHH-DIPG-1 glioma cell viability, MIPE5.0 library, CellTiter-Glo luminescence, qHTS (AID 1347067; cut-off not given, nearly all actives have AC50 up to about 26 µM;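 note: cells exposed to compound for 48 hours before readout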). Conditions: JHH-DIPG-1 glioma viability, CellTiter-Glo ATP luminescence.
A short description of assay [7]: SU-DIPG-XXV glioma cell viability, MIPE5.0 library, qHTS (AID 1347068; cut-off not given, nearly all actives have IC50 up to about 30 µM).
Assay [8] deals with Single-stranded DNA-binding protein (Escherichia coli (strain K12)) (UniProt P0AGE0). The assay is described as follows: E. coli SSB displacement from DNA, counter-screen for HCV NS3 helicase inhibitor project, biochemical, fluorescence polarization, NIH Clinical Collection (AID 743271; in the data active = inhibition above about 28%). Conditions: stronger effect = higher value, concentration not given here.
Assay [9] can be described thus: fluorescence interference in NS3h assay format, artefact control for HCV NS3 helicase inhibitor project, biochemical, NIH Clinical Collection (AID 743272; call rule not given here;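 note: HCV NS3 helicase with a Cy5 labelled single stranded DNA probe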). The conditions noted are these: fluorescence interference counterscreen, stronger effect = lower value. On the technique in general: Counterscreens check selectivity or assay interference.
Assay [10] can be described thus: growth inhibition of DIPG glioma cells, dose response, cell-based, JHH-DIPG-1, MIPE4.0, CellTiter-Glo, qHTS (AID 1347062; cut-off not given, nearly all actives have AC50 up to about 27 µM). Conditions: JHH-DIPG-1 viability, CellTiter-Glo ATP luminescence.
Assay [11] concerns F380Y/beta1. Description: modulators of BK channel variants, profiling panel, selectivity assay, cell-based, U2OS BacMam, thallium flux, beta subunits (AID 1259406).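 Note: initial slope of Thallos dye fluorescence rise after thallium is added; log ratio against the mean of 0.3% DMSO vehicle wells on the same plate.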 Conditions: at 30 µM.
Assay [12] relates to F380Y/beta4. Described as above. Conditions: at 30 µM.
The target of assay [13] is Calcium-activated potassium channel subunit alpha-1 (Homo sapiens) + Leucine-rich repeat-containing protein 26 (Homo sapiens) (UniProt Q12791+Q2I0M4). The assay is described as above. The conditions noted are these: F380Y/Slo1WT/gamma1, at 30 µM.
Assay [14] relates to R275C/beta4. The assay is described as above. Conditions: at 30 µM.
In assay [15] the test system is R275C/Slo1WT/beta2. The assay is described as above. Conditions: at 30 µM.
Assay [16] is described as follows: LFS_MB_P medulloblastoma growth inhibition, cell-based, chromothripsis tumors, cisplatin or BGB combos (AID 1671449; in the data active = inhibition above about 80%;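 note: cells exposed for 96 hours; 0% = vehicle DMSO and 100% = killing by high DMSO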). Conditions: LFS_MB_P medulloblastoma cells.
Assay [17] can be described thus: HDN33 neuroblastoma growth inhibition, cell-based, chromothripsis tumors, cisplatin or BGB combos (AID 1671450; in the data active = inhibition above about 80%;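 note: cells exposed to compound for four days; 0% = vehicle DMSO and 100% = cell killing by high DMSO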). Conditions: HDN33 neuroblastoma cells, stronger effect = higher value.
Assay [18] is described as follows: ICB984 medulloblastoma cell growth inhibition, synergistic combos for chromothripsis tumors, cisplatin or BGB combos (AID 1671451; call rule not given here;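 note: cells exposed for 96 hours before readout; 0% = vehicle DMSO and 100% = killing by high DMSO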). The conditions noted are these: ICB984 medulloblastoma cells, drug combinations, stronger effect = higher value.
The nature of assay [19]: HTB85 osteosarcoma cell growth inhibition, synergistic combos for chromothripsis tumors, BGB or cisplatin IC20 combos (AID 1671453; in the data active = inhibition above about 80%;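 note: cells exposed for 96 hours before readout; 0% = vehicle DMSO and 100% = high DMSO killing control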). Conditions: HTB85 osteosarcoma cells, drug combinations, stronger effect = higher value.
The mark [20] stands for this setting: at 0.5 µM, stronger effect = higher value.
Where [21] appears, read: measured here: combination with BGB IC20, at 0.005 µM.
[22] abbreviates: measured here: combination with BGB IC40, at 0.005 µM.
Where [23] appears, read: measured here: combination with BGB IC40, at 0.05 µM.
Setting [24] is: measured here: combination with cisplatin, at 0.5 µM, stronger effect = higher value.
Setting [25] is: measured here: combination with cisplatin, at 5 µM, stronger effect = higher value.
Setting [26] is: measured here: with BGB IC20 combination, at 0.5 µM.
Where [27] appears, read: measured here: with cisplatin IC20 combination, at 0.5 µM.
The mark [28] stands for this setting: measured here: 5 uM single agent, at 5 µM.
[29] abbreviates: measured here: with BGB IC20, at 0.5 µM.
[30] abbreviates: measured here: with BGB IC20, at 5 µM.
[31] abbreviates: measured here: with cisplatin IC20, at 0.5 µM.
Where [32] appears, read: measured here: with cisplatin IC20, at 5 µM.

Chain of Calcium-activated potassium channel subunit alpha-1 (Homo sapiens) + Leucine-rich repeat-containing protein 26 (Homo sapiens) (Q2I0M4 whole entry, looked up, one chain of several): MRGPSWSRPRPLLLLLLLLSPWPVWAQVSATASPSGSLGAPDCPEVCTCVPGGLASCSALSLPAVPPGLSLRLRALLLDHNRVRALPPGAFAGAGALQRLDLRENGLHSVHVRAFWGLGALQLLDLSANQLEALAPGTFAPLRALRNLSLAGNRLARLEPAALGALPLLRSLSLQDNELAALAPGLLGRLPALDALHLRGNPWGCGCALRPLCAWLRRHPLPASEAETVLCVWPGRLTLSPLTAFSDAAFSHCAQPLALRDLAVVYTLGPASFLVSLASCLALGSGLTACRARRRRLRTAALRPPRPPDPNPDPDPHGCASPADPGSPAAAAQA

For orientation: remaining activity means the signal under treatment as a percentage of the control signal. Consider `c1ccc2nc(N3CCNCC3)ccc2c1`, for which, in [1], the remaining activity is 102% (inactive).
For the compound `O=C(O)c1nn(Cc2ccc(Cl)cc2Cl)c2ccccc12`, the remaining activity in assay [1] is 90.4% (inactive). Besides, the result in assay [2], in assay [3], in [4], in assay [5], in assay [6] and in assay [7] was inactive.
A word on the inhibition: it is the relative decrease from the control value, in per cent. Take `CN(C)[C@@H]1C(=O)C(C(N)=O)=C(O)[C@@]2(O)C(=O)C3=C(O)c4c(O)cccc4[C@@](C)(O)[C@H]3[C@H](O)[C@@H]12`: the inhibition in assay [8] is 4.86% (inactive). The fluorescence ratio in [9] is 0.85 (inactive). Besides, the call in assay [2], in [3], in [10], in assay [4], in [5] and in assay [6] was inactive. The result in assay [7] was inactive. The log fold change Tl+ flux in assay [11] is 0.0522 (inactive); in assay [12], -0.0391 (inactive); in assay [13], 0.0226 (inactive); in [14], 0.0299 (inactive); in [15], -0.0058 (inactive).
Consider `CCCC(C)(COC(N)=O)COC(=O)NC(C)C` (stereo not given), for which the inhibition in assay [8] is -2% (inactive). Also, the fluorescence ratio in assay [9] is 0.93 (inactive). For the same compound, the compound was classed as inactive in assay [3] and in [5]. Besides, the log fold change Tl+ flux in assay [11] was 0.0587 (inactive); in assay [12], 0.0106 (inactive); in assay [13], 0.00552 (inactive); in [14] it was 0.0318 (inactive); in [15], 0.0148 (inactive).
Consider `O=P1(N(CCCl)CCCl)NCCCO1` (stereo not given), for which the inhibition is 1.05% (inactive) in assay [8]; -6.53% (inactive) and -7.84% (inactive) in assay [16] (setting [20]); 2.32% and -13.2% in assay [16] (setting [21]); -6.39% and -22.4% in [16] (setting [22]); -5.95% and 13% in assay [16] (setting [23]); -9.48% and -17.9% in assay [16] (setting [24]). The inhibition in [16] (setting [25]) was -25.8% and -37.1%; in assay [17] (BGB combo, at 5 µM), -38.1% and 11.3%; in [17] (at 0.5 µM), -28.6% (inactive) and -1.03% (inactive); in [17] (cisplatin combo, at 5 µM) it was -13.9% and -0.927%; in [17] (setting [26]) it was -28.4% and 3.51%; in assay [17] (setting [27]) it was -36.3% and 6%. Moreover, the inhibition in assay [17] (single agent, at 5 µM) is -28.1% and -8.82%; in [18] (BGB IC20 combo, at 0.005 µM), -3.81% and -12.8%; in [18] (BGB IC40 combo, at 0.005 µM) it was -4.33% and -15%; in [18] (BGB IC40 combo, at 0.05 µM), -3.91% and -28.7%; in [18] (at 0.5 µM), -31.6% (inactive) and -25.4% (inactive); in assay [18] (cisplatin combo, at 0.05 µM), -7.65% and -28.7%. Besides, the inhibition in assay [18] (cisplatin combo, at 0.5 µM) was -40.7% and -25.4%; in [18] (cisplatin combo, at 5 µM) it was -21.7% and -28.6%; in assay [18] (setting [28]), 6.31% and -15%; in assay [19] (at 0.5 µM), -15.6% (inactive) and -16.2% (inactive); in assay [19] (setting [29]), -17.1% and -31%; in [19] (setting [30]), -9.3% and -18.7%. In addition, the inhibition in assay [19] (setting [31]) is -29.3% and -21%; in assay [19] (setting [32]), -39.9% and -19.6%; in assay [19] (single agent, at 5 µM), 0.113% and -3.32%. The fluorescence ratio in [9] is 0.99 (inactive). The call in [2], in [3], in assay [10], in [4], in assay [5] and in assay [6] was inactive. Further, the compound was classed as inactive in assay [7]. Also, the log fold change Tl+ flux was -0.00569 (inactive) in [11]; -0.0197 (inactive) in assay [12]; 0.0114 (inactive) in assay [13]; 0.0832 (inactive) in assay [14]; 0.011 (inactive) in assay [15].
Broadly, the AC50 is the concentration at which the activity in the assay is half-maximal. Regarding `O=C(O)CCCc1ccc(N(CCCl)CCCl)cc1`, the inhibition was -4.29% (inactive) in assay [8]; -42.9% (inactive) in assay [16] (setting [20]); -28.5% in assay [16] (setting [21]); -27.3% in assay [16] (setting [22]); -24.4% in [16] (setting [23]); -49.6% in [16] (setting [24]). The inhibition in assay [16] (setting [25]) was -22.6%; in assay [17] (BGB combo, at 5 µM), -4.28%; in assay [17] (at 0.5 µM), -4.71% (inactive); in [17] (cisplatin combo, at 5 µM) it was -10.3%; in assay [17] (setting [26]) it was -8.37%; in [17] (setting [27]), 15.9%. Also, the inhibition was -10.9% in assay [17] (single agent, at 5 µM); -3.85% in [18] (BGB IC20 combo, at 0.005 µM); -23.1% in assay [18] (BGB IC40 combo, at 0.005 µM); -2.9% in [18] (BGB IC40 combo, at 0.05 µM); -29% (inactive) in assay [18] (at 0.5 µM); -2.9% in [18] (cisplatin combo, at 0.05 µM). The inhibition in assay [18] (cisplatin combo, at 0.5 µM) was -34.6%; in assay [18] (cisplatin combo, at 5 µM) it was -18.5%; in [18] (setting [28]) it was -8.66%; in assay [19] (at 0.5 µM) it was -18.7% (inactive); in [19] (setting [29]) it was -46.7%; in assay [19] (setting [30]) it was -21.9%. In addition, the inhibition is -11% in assay [19] (setting [31]); -8.05% in assay [19] (setting [32]); -6.46% in [19] (single agent, at 5 µM). For the same compound, the fluorescence ratio in [9] is 1.01 (inactive). Besides, the AC50 was 0.934 µM (active) in assay [2] and 16.6 µM (active) in [6]. Moreover, the compound was classed as inactive in [3], in assay [4], in [5] and in [7]. For the same compound, the log fold change Tl+ flux in assay [11] is 0.0024 (inactive); in [12], -0.0475 (inactive); in assay [13] it was -0.00393 (inactive); in assay [14], -0.00696 (inactive); in assay [15] it was 0.0346 (inactive).
